Measurements from PubChem BioAssay AID1376 (SRMLSC, 2008).
Screen size: about 220,000 compounds; about 530 (0.24%) were called active. The sample holds actives, similar compounds and a random draw of the others, so the mix is not that of the screen. Cut-off read from the data, not from the text of the source: active = inhibition above about 13%; inconclusive = no clear call, values can overlap the other calls; inactive = below that. Measured potencies and affinities stand elsewhere.

Biological target: Bifunctional protein GlmU (Mycobacterium tuberculosis (strain ATCC 25618 / H37Rv)) (UniProt P9WMN3)
Assay: inhibition of mycobacterial GlmU enzyme – biochemical, glucosamine-1-phosphate acetyltransferase (AID 1376);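 note: 0% = complete reaction with vehicle and 100% = reaction without substrate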
Settings: M. tuberculosis GlmU acetyltransferase enzyme assay; hits give high values;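 tested at 30 µM in the primary screen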

Sequence of Bifunctional protein GlmU (Mycobacterium tuberculosis (strain ATCC 25618 / H37Rv)) (P9WMN3 whole entry, looked up): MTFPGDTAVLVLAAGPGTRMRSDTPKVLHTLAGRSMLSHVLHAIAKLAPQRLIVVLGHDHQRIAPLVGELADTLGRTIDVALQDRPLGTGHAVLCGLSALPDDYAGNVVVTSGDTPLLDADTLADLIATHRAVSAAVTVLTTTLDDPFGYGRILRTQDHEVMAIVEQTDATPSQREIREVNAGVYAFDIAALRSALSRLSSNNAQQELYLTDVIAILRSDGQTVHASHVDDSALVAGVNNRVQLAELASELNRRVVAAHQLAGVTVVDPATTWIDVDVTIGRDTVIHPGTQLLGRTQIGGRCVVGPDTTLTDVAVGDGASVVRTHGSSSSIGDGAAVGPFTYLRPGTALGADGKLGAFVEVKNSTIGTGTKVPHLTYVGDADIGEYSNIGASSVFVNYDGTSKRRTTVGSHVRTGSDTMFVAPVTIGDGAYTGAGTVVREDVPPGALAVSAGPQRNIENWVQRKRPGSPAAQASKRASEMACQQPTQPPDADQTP

SMILES	inhibition
O=C1c2cccc(O)c2C(=O)c2c(O)cccc21	6.42% (inactive)
Cc1ccc(C(=O)O)cc1-c1ccc(C=C2C(=O)c3ccccc3C2=O)o1	11.7% (inactive)
CCCCCOc1ccc(C(=O)N(Cc2ccco2)C2CCS(=O)(=O)C2)cc1 (stereo not drawn)	2.23% (inactive)
COC(=O)c1ccc(S(=O)(=O)N2CCCCCC2)n1C	12.8% (active)
COc1nc(N(CC(N)=O)S(=O)(=O)c2ccccc2)nc(C)c1Cl	4.56% (inactive)
O=C1NC(=S)S/C1=C/c1ccc(N2CCOCC2)o1	11.4% (inactive)
CC(C)CNC(C)C(=O)Nc1ccc(S(N)(=O)=O)cc1 (stereo not drawn)	-3.38% (inactive)
O=C(c1ccc2c(c1)OCCO2)N1CCN(Cc2ccccc2)CC1	0.55% (inactive)
C/C(=N\N=C1\NC(=O)C(Cc2ccccc2)S1)c1ccccc1 (stereo not drawn)	2.56% (inactive)
COc1ccc(C(=O)N2CCCC(c3nc(-c4cccs4)no3)C2)cc1 (stereo not drawn)	-2.88% (inactive)
Cc1ccc(C(OCCN(C)C)c2cccc(C(F)(F)F)c2)cc1 (stereo not drawn)	2% (inactive)
CC(C)NC1=C(Cl)C(=O)c2ccccc2C1=O	13.7% (active)
O=C(O)C1Nc2c(O)cc(Cl)c([N+](=O)[O-])c2C2C=CCC12 (stereo not drawn)	65% (active)
Cc1ccc(C)c2[nH]c(=O)c(CN(Cc3ccc4c(c3)OCO4)Cc3nnnn3Cc3ccco3)cc12	2.41% (inactive)
CCOC(=O)C1=C(C)N=C2SC(C)C(=O)N2C1c1ccc(OCC)c(OCC)c1 (stereo not drawn)	14.7% (active)
O=C(O)c1cc(-c2ccc(/C=N/NC(=S)Nc3ccccc3)o2)ccc1Cl	10.1% (inactive)
COc1ccc(C(=O)NC(Oc2ccccc2)C(Cl)(Cl)Cl)cc1 (stereo not drawn)	46.8% (active)
O=C(NCc1ccc(C(=O)N2CCC3(CC2)OCCO3)cc1)c1cccc(Br)c1	1.96% (inactive)
COc1ccc(CCNC(=O)COC(=O)CCC(=O)c2ccc(F)cc2)cc1	1.09% (inactive)
Cc1[nH]n(-c2ccccc2)c(=O)c1CCO	-5.63% (inactive)
CC(=O)N1CCC(Nc2ccc(C)cc2)CC1	14% (active)
O=C(O)CCCCCCCC(=O)O	-3.59% (inactive)
Cc1cccc(NC(=O)C2CCCC2)c1	13.7% (active)
CN(c1ccccc1)S(=O)(=O)c1ccc(NC(=S)Nc2ccccc2)cc1	18.1% (active)
O=C1Nc2ccccc2/C1=N\N=C\c1ccc(O)c(O)c1	15% (active)

SMILES	inhibition
CCOc1ccc(N(CC(=O)NCC2CCCO2)C(=O)CCC(=O)Nc2nccs2)cc1 (stereo not drawn)	-0.08% (inactive)
O=C(O)C(Cc1ccccc1)N1C(=O)/C(=C/C=C/c2ccco2)SC1=S (stereo not drawn)	26.9% (active)
Cc1ccc(S(=O)(=O)N2CC(O)CC2C(=O)OCc2nc3sc(C)c(C)c3c(=O)[nH]2)cc1 (stereo not drawn)	1.13% (inactive)
Cc1cccc(OCCNC(=O)c2ncn[nH]2)c1	1.93% (inactive)
COc1cccc(C2/C(=C(\O)c3ccc4c(c3)OCO4)C(=O)C(=O)N2CCN(C)C)c1OC (stereo not drawn)	1.43% (inactive)
CCOC(=O)COc1cnc2ccccc2n1	1.75% (inactive)
S=c1nc(C2CCCCC2)[nH]c2ccccc12	-2.69% (inactive)
CCOC(=O)CC(=O)CSc1nc(-c2cccnc2)ccc1C#N	2.76% (inactive)
CCOc1ccc(/C=C2/SC(=O)NC2=S)cc1	-3.11% (inactive)
O=C1C(=Cc2ccco2)C(=O)c2ccccc21	8.37% (inactive)
CC(=O)Nc1ccc2cc3ccc(NC(C)=O)cc3nc2c1	29.2% (active)
O=c1[nH]c(/C=C/c2cccnc2)c([N+](=O)[O-])c(=O)[nH]1	-1.57% (inactive)
CNc1ccc(Br)cc(C(=O)/C=C/c2ccc(Cl)cc2Cl)c1=O	10.2% (inactive)
Nc1c(C(=O)N2CCCCC2)sc(=S)n1-c1ccccc1	-0.25% (inactive)
COc1ccc(Nc2ccc(Cl)cc2)c(C(=O)O)c1	11.1% (inactive)
O=C(/C=C/c1ccco1)Nc1ccccc1C(=O)O	15% (active)
O=C1CN(c2ccc(Cl)cc2)C(=O)CN1NC(=S)Nc1ccc(Cl)cc1	-0.02% (inactive)
CCOC(=O)C1CCCN(CC(=O)Nc2c(F)c(F)c(F)c(F)c2F)C1 (stereo not drawn)	0.78% (inactive)
CCC1=C(OC(=O)N(CC)CC)N2C(=O)OC(=NCC3CC3)[C@]2(C)[C@H]2C1=CC[C@H]1C(=O)N(CC)C(=O)[C@H]12	1.38% (inactive)
Cc1c(Cl)c([N+](=O)[O-])nn1CCCC(=O)Nc1cccc(Cl)c1Cl	-3.35% (inactive)
O=C(O)COc1ccc(NC(=O)c2cccs2)cc1	-5.47% (inactive)
Cc1ccc(Sc2cc(NCCCO)c([N+](=O)[O-])c3nonc23)cc1	-0.69% (inactive)
CCNc1cc(Nc2c(C)n(C)n(-c3ccccc3)c2=O)c([N+](=O)[O-])c2nonc12	2.95% (inactive)
CCN(CC)c1ccc(/C=N/N=C(c2ccccc2)c2ccccc2)c(O)c1	6.73% (inactive)
O=C(O)c1cc(-c2ccc(/C=C3/SC(=S)N(Cc4ccccc4)C3=O)o2)ccc1Cl	17% (inactive)

SMILES	inhibition
CCOc1ccc(N=Nc2c(=O)[nH]n3c(=O)cc(C)[nH]c23)cc1	17.1% (active)
COc1cc(C=C2C(=O)c3ccccc3C2=O)ccc1O	10.6% (inactive)
C/C=C(\C)C(=O)Nc1cccc(C2=NOC3(C2)C[C@H](C(N)=O)N(C(=O)C(c2ccccc2)c2ccccc2)C3)c1 (stereo partly drawn)	4.35% (inactive)
COCCCNC(=O)c1cc(C)nc2ccc(F)cc12	1.65% (inactive)
CCOc1ncccc1C(=O)N1CCN(C(c2ccccc2)c2ccccc2)CC1	7.04% (inactive)
Cc1ccc2nc3c(nc2c1C)C(O)=C3O	2.69% (inactive)
O=C1NC(=O)N(c2ccccc2)C(=O)/C1=C/c1ccc(Sc2ccccc2)o1	19.6% (inactive)
CC1=NOC(=O)/C1=C\c1ccc(-c2ccc(Cl)c(C(=O)O)c2)o1	19.4% (inactive)
CCOC(=O)C1=C(C)N=C2SC(C)C(=O)N2C1c1ccc(OC(C)=O)c(OC)c1 (stereo not drawn)	5.74% (inactive)
COc1ccc2c(c1)c(C(=O)CN1CCC3(CC1)OCCO3)c(C)n2C	13% (active)
COc1cccc(-c2nnc(SCCC(=O)O)n2C)c1	-2.35% (inactive)
N#CCCn1cc(C(=O)Nc2ccccc2Br)c(-c2cc3ccccc3o2)n1	-0.21% (inactive)
Cc1c(Cl)c([N+](=O)[O-])nn1CCCC(=O)Nc1c(Cl)cccc1Cl	13.8% (active)
CCOC(=O)Cc1c(C)[nH]n(-c2ccccc2)c1=O	0.6% (inactive)
NNC(=O)COc1ccc(-c2n[nH]c(C(F)(F)F)c2-c2ccc(Br)cc2)c(O)c1	-2.65% (inactive)
C=CCN1C(=O)/C(=C/c2cccs2)C(=O)NC1=S	4.18% (inactive)
COc1cc(/C=N/NC(=O)c2ccc(F)cc2)ccc1OC(=O)c1ccco1	1.03% (inactive)
COc1cc(/C=C(\C#N)c2nc3ccccc3[nH]2)cc(OC)c1O	4.95% (inactive)
COc1ccc(NC(=O)Nc2ccccn2)cc1OC	5.35% (inactive)
Cc1cc(NC(=O)Cc2ccccc2)c2ccccc2n1	-0.11% (inactive)
CCc1ccccc1NC(=O)c1cccc(NC(=O)/C=C/c2ccco2)c1	-2.87% (inactive)
CCN(CC)CCN(Cc1cc2ccc(C)cc2[nH]c1=O)C(=O)NC1CCCCC1	14.2% (active)
COc1ccc(-n2c(SCC(=O)NCCCN3CCCC3=O)nnc2C(C)N2CCCCC2)cc1 (stereo not drawn)	-0.73% (inactive)
COCCCNC(=O)/C(C#N)=C/c1ccc(F)cc1	-2.31% (inactive)
O=C(Nc1ccc(F)cc1F)N1CCN(c2ncccn2)CC1	1.49% (inactive)

SMILES	inhibition
O=C1/C(=C\c2ccc(-c3ccccc3Cl)o2)SC(=S)N1CC1CCCO1 (stereo not drawn)	7.34% (inactive)
CCOc1ccc(/C=C2\SC(=S)NC2=O)cc1OC	0.99% (inactive)
O=C(Nc1c(F)c(F)c(F)c(F)c1F)C1CCCCC1	-1.91% (inactive)
O=C1C(Cl)=C(NCCc2ccccc2)C(=O)N1CCc1ccccc1	1.54% (inactive)
O=C(Nc1ccc(N2CCOCC2)cc1)c1ccc2nc(-c3ccco3)c(-c3ccco3)nc2c1	10.1% (inactive)
COc1ccc(CNC(=O)c2cnn3c(C(F)F)cc(C)nc23)cc1	14.5% (active)
O=C(CN(C(=O)c1cc2c(s1)CCC2)C1CCCC1)NCc1cccs1	5.33% (inactive)
CC1CCc2c(sc3ncn(Cc4ccc(C(=O)O)cc4)c(=O)c23)C1 (stereo not drawn)	-5.17% (inactive)
O=C(O)c1cccc(Cn2c(Cl)c(/C=N/NC(=O)c3ccccc3)sc2=O)c1	1.79% (inactive)
O=C1S/C(=C\C=C\c2ccco2)C(=O)N1c1ccccc1	6.89% (inactive)
Oc1ccccc1/C=N/NC1=NCCCCC1	-2.12% (inactive)
O=c1c2ccccc2oc2ncccc12	3.79% (inactive)
CN1CCN(C(c2cccnc2)c2ccc3cccnc3c2O)CC1 (stereo not drawn)	-1.35% (inactive)
C=CCOc1ccc(Br)cc1/C=N/O	-4.35% (inactive)
O=C(NCCn1cc(SCC(=O)N2CCOCC2)c2ccccc21)c1c(F)cccc1F	7.41% (inactive)
COc1ccc(C(=O)OCC(=O)Nc2cc(S(=O)(=O)N3CCOCC3)ccc2N2CCCC2)cc1	0.15% (inactive)
NC(=O)[C@@H]1CC2(CC(c3cccc(NC(=O)COc4ccc(Cl)cc4)c3)=NO2)CN1C(=O)COc1ccc(Cl)cc1 (stereo partly drawn)	3.68% (inactive)
Cc1ccccc1-c1cc(=O)c2c(O)cccc2o1	-2.72% (inactive)
Cc1cc(OCCCC(=O)NC2=NCCS2)ccc1Cl	-5.02% (inactive)
O=C(CN1C(=O)NC2(CCCC2)C1=O)Nc1cccc(-c2nnc3n2CCCCC3)c1	-0.57% (inactive)
O=C(O)CCCN1C(=O)/C(=C/C=C/c2ccco2)SC1=S	5.29% (inactive)
Cc1cccc(NC(=O)C2CCCN(S(=O)(=O)c3cccc4cccnc34)C2)c1 (stereo not drawn)	1.23% (inactive)
Cc1ccc(C2=CSC3=NS(=O)(=O)CCN23)cc1	-2.55% (inactive)
